Hits are enriched below; roughly 1.6% of the tested compounds scored in any of these assays.
NALP1 yeast inh = blocks the NALP1 inflammasome reconstituted in yeast. inhibition, % at 10 µM. 280,000 tested, 0.61% active. S. cerevisiae NALP1/ASC/caspase-1 growth, X-gal OD620, 72 h; in the data active = inhibition mostly above about 24%, no sharp cut-off; inactive = mostly below about 32%
V-ATPase pHluor = regulators of yeast V-ATPase proton transport; S. cerevisiae, pHLuorin cytosolic pH fluorescence; response, % at 10 µM; 350,000 tested, 0.37% active; in the data active = response mostly above about 7.3%, no sharp cut-off; inactive = mostly below about 5.4%; note: actives read high
PERK inhibitor = blocks human PERK kinase; CHO PERK-DD fusion, SEAP luminescence translation reporter; Q9NZJ5; 220,000 tested, 0.17% active; inhibition, % at 5.6 µM;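 active = inhibition above the mean inhibition of all tested compounds plus 3 SD, set separately per screening campaign, cut at about 2.9% in these data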;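 note: PERK kinase domain activated by AP20187 dimerizer at 100 nM; 0% = DMSO with dimerizer and 100% = rapamycin at 8.4 µM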
Target sequence (Q9NZJ5 whole entry, looked up, the tested form may be a part): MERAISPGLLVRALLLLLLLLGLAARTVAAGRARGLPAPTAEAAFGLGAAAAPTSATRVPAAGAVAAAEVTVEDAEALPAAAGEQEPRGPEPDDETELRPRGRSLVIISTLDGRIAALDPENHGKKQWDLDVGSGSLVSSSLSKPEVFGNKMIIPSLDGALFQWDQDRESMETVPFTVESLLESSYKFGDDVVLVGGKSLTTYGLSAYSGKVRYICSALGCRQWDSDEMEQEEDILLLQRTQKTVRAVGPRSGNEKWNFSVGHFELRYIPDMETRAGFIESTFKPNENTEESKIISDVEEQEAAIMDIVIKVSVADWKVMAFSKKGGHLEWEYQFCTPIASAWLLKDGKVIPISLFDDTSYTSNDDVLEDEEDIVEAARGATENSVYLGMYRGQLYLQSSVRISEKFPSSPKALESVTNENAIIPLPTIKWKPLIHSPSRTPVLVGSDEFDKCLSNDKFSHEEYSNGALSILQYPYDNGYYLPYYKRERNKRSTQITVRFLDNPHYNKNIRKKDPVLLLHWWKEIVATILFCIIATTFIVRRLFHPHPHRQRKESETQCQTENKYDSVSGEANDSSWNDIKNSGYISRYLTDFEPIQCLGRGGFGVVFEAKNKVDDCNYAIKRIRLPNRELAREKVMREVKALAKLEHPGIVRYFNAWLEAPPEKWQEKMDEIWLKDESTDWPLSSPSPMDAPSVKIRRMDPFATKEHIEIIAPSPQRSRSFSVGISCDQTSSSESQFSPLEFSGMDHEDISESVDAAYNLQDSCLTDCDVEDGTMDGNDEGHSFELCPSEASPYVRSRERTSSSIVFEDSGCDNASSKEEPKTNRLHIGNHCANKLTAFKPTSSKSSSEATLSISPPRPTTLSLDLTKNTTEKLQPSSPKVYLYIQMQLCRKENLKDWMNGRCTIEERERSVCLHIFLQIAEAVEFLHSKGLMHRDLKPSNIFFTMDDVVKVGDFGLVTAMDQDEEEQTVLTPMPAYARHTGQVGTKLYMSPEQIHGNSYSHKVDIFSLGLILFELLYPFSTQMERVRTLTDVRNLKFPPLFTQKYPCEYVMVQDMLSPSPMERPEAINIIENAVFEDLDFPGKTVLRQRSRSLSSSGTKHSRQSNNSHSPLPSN
Rce1 inhib = blocks yeast Ras-converting enzyme | AID 2563 | calls only | yeast membranes, quenched prenylated peptide cleavage fluorescence | 290,000 tested, 0.27% active;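 active = fall in fluorescence gain of 50% or more versus controls, with final raw signal at or below 3038400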;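 note: plate controls were neutral control wells for no effect and wells lacking membranes for full effect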
NALP3 yeast inh = blocks the NALP3 inflammasome reconstituted in yeast; inhibition, % at 10 µM; Yeast reconstituted NLRP3/ASC/caspase-1, beta-gal luminescence, 24 h; AID 2825; 330,000 tested, 0.39% active;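 active = inhibition of 50% or more; inactive = inhibition below 50%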;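 note: plate controls were induced DMSO wells for no effect and uninduced yeast grown without galactose for full effect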
Yeast superoxide = yeast age-related superoxide inhibition as caloric restriction mimetic; superoxide response (% of plate mean), % at 10 µM; 330,000 tested, 0.18% active; S. cerevisiae aged cells, superoxide DHE fluorescence; active compounds read low; AID 2690;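 active = superoxide response under a set limit, about three screen SD below normal, cut at about 65% in these data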;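 note: yeast aged for seven days with compound at 30 °C before DHE staining; 100% = average MFI of all compound-treated wells on the plate with controls excluded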
NALP3 confirm = NALP3 inhibition confirmation in yeast. shares compounds with NALP3 yeast inh. yeast expressing human NALP3, luminescence. inhibition, % at 10 µM. 1,300 tested, 81% active. AID 435006; in the data active = inhibition above about 48%
Casp1 ASC ctr = caspase-1-ASC yeast counter-screen hit. shares compounds with NALP3 yeast inh. AID 488784. inhibition, % at 10 µM. yeast expressing Caspase-1-ASC, luminescence counter screen. 1,000 tested, 66% active
NALP3 retest = retest-confirmed inhibitor of NALP3 in yeast. shares compounds with NALP3 yeast inh. yeast expressing human NALP3, luminescence read-out. inhibition, % at 10 µM. 1,000 tested, 53% active. AID 488794
Active calls of the source: *; i = inactive; · = no result given. Cut-off read from the data, not from the text of the source, unless noted: active = inhibition above about 50%; inactive = the rest.

SMILES	NALP1 yeast inh	V-ATPase pHluor	PERK inhibitor	Rce1 inhib	NALP3 yeast inh	Yeast superoxide	NALP3 confirm	Casp1 ASC ctr	NALP3 retest
COc1ccc2occ(C(=O)c3ccc(N)cc3)c2c1	22.9	0.5	·	i	56.5*	96.5	68.5*	48.8	44.9
CC(=O)OC1CCC2(C)C3CCC4(C)C(C(C)=O)CCC4C3CC3OC32C1 (stereo unspecified)	·	1.2	·	·	·	·	·	·	·
N#C/C(=N/Nc1ccc(OC(F)(F)F)cc1)C(N)=S	6.6	0.4	-0.1	i	85.8*	90.3	96.8*	·	·
C[C@@H]1CCCCO[C@@H](CN(C)S(=O)(=O)c2cn(C)cn2)[C@@H](C)CN([C@H](C)CO)C(=O)c2cc(NC(=O)Nc3ccc(C(F)(F)F)cc3)ccc2O1	·	2.2	·	·	·	·	·	·	·
Cc1ccc(-c2nc(CNC(=O)c3cc(C)on3)cs2)cc1	19.7	-0.1	·	i	65.6*	93.5	74.8*	68.2*	53.6*
Clc1ccc(OCc2nnnn2-c2ccccc2)cc1	-35.2	7.3	0.7	i	-114.3	100.9	-41.1	·	·
Cc1cc2ncn(S(=O)(=O)N3CCCCC3)c2cc1C	27.4	-0.8	-0.8	i	68.6*	94.3	60.5*	73.8*	68.0*
O=C(COC(=O)c1cc(S(=O)(=O)N2CCCCC2)ccc1N1CCOCC1)c1ccccc1Cl	·	-0.7	·	·	·	·	·	·	·
c1ccc(CSc2nnc(-c3cccnc3)o2)cc1	6.1	0.0	0.0	i	12.9	118.0	·	·	·
C[C@@H]1CCCCO[C@H](CN(C)C(=O)Cc2ccccc2)[C@@H](C)CN([C@H](C)CO)C(=O)c2cc(N(C)C)ccc2O1	·	-0.9	·	·	·	·	·	·	·
COC1CC(=O)C2OC(c3ccccc3)OCC2O1 (stereo unspecified)	·	-1.8	·	·	·	·	·	·	·
CC1(C)[C@@H](O)CC[C@]2(C)C3C(O)C=C4[C@H]5C[C@@](C)(C(=O)O)CC[C@]5(C)CC[C@]4(C)[C@]3(C)CC[C@@H]12 (stereo partly specified)	·	·	·	i	60.1*	69.6	70.3*	·	·
COc1ccc(C(NC(=O)c2c(F)c(F)c(F)c(F)c2F)c2ccccc2)cc1 (stereo unspecified)	21.3	0.5	1.0	i	62.7*	74.6	33.5	·	·
CN=C1S/C(=C\c2ccc(O)c(Br)c2)C(=O)N1C	19.7	-2.8	·	i	68.0*	91.5	84.2*	78.2*	71.8*
Cc1ccc(NC(=S)NNC(C)(C)C)cc1	29.7	-3.7	0.8	i	51.3*	103.0	43.2	61.0*	30.7
N#Cc1ccc(C(=O)OCCCc2cc3ccccc3c(=O)o2)cc1	·	-1.7	·	·	65.6*	103.9	61.2*	60.8*	63.1*
CC(C)OC(=O)C(=O)NNc1ccccc1	37.1	-4.1	-0.4	i	13.7	105.4	·	·	·
CCOc1cc(N2CCOCC2)c(OCC)cc1NC(=O)c1ccccc1N1CCCC1=O	·	0.4	·	·	·	·	·	·	·
COc1ccc(C(=O)c2cc([N+](=O)[O-])ccc2N2CCCC2)cc1	34.2	1.4	-1.0	i	56.2*	90.7	23.2	·	·
Clc1cc(Cl)cc(Nc2ccccc2CN(C/C=C/c2ccc3c(c2)OCO3)Cc2ccccc2)c1	·	1.6	·	·	·	·	·	·	·
Cc1ccc(OCCn2cnc(Cl)c2Cl)cc1	3.1	-3.0	0.2	i	50.1*	94.1	58.9*	·	·
O=S(=O)(Nc1ccc(NS(=O)(=O)c2ccccc2)c(Cl)c1)c1ccccc1	·	3.0	·	·	·	·	·	·	·
CCOC(=O)CN(C(=O)c1snc(C(N)=O)c1N)C(C(=O)NCCC(C)C)c1ccc(C)cc1 (stereo unspecified)	·	-1.9	·	·	·	·	·	·	·
COc1ccc(NC(=O)Nc2ccc3c(c2)C(=O)N([C@H](C)CO)C[C@@H](C)[C@@H](CN(C)C(=O)C2CCCCC2)OCCCC[C@H](C)O3)cc1	·	-2.6	·	·	·	·	·	·	·
CCCCCC(=O)N1CCN(CCN=CC2=C(O)CC(c3ccc(OC)c(OC)c3)CC2=O)CC1 (stereo unspecified)	5.2	2.8	1.1	i	57.8*	99.5	65.7*	42.9	37.5
SMILES	NALP1 yeast inh	V-ATPase pHluor	PERK inhibitor	Rce1 inhib	NALP3 yeast inh	Yeast superoxide	NALP3 confirm	Casp1 ASC ctr	NALP3 retest
CN(C(=O)COC(=O)c1ccccc1Nc1ccccc1)C1CCS(=O)(=O)C1 (stereo unspecified)	-5.8	2.4	-0.8	i	-13.9	97.4	·	·	·
Nc1nc(COc2ccccc2)cs1	-16.3	0.0	0.1	i	8.1	95.2	·	·	·
COc1ccc(NC(=O)CNc2ccc(OC)c(S(=O)(=O)N3CCOCC3)c2)cc1	·	1.9	·	·	·	·	·	·	·
C[C@@H]1CCCCO[C@@H](CN(C)CC2CC2)[C@@H](C)CN([C@H](C)CO)C(=O)c2cc(N(C)C)ccc2O1	·	-2.0	·	·	·	·	·	·	·
Cc1ccc(NC(=O)CSCC(=O)N(C)Cc2c(F)cccc2Cl)cc1	·	-0.3	·	·	·	·	·	·	·
CC(Oc1ccc(Br)cc1)C(=O)Nc1nc(-c2ccccn2)cs1 (stereo unspecified)	6.7	-1.0	·	i	50.8*	90.3	77.0*	88.8*	80.8*
Cc1c(C)c2cccnc2c2ncccc12	·	-2.0	·	·	78.3*	151.4	85.9*	96.3*	85.7*
c1ccc2nc(-c3nc4ccccc4[nH]3)ccc2c1	13.6	1.0	-0.5	i	53.2*	97.0	67.2*	41.6	41.6
Nc1ccc(S(=O)(=O)Nc2nc(-c3ccccc3)cc(-c3ccccc3O)n2)cc1	·	-2.1	·	·	·	·	·	·	·
CCOC(=O)N1CCC2(CC1)NC(=O)c1ccccc1N2	·	0.2	·	·	·	·	·	·	·
Cc1ccc2c(c1)CCCN2C(=O)c1cc(C)c(C)s1	·	-1.3	·	·	51.8*	·	59.0*	44.5	35.1
CC1(C)CC(=O)C=C(c2ccc(-c3cnc4ccccc4c3)cc2)C1=O	·	1.7	·	·	·	·	·	·	·
CC(C)CCOc1cccc(OCC(=O)Nc2ccncc2)c1	36.4	2.4	·	i	65.9*	104.8	77.6*	86.5*	59.5*
CC1C(=O)N(Cc2cn(CC3CCCCC3)nn2)CCS(=O)(=O)N1Cc1ccc(-c2ccccc2)cc1 (stereo unspecified)	·	-4.3	·	·	·	·	·	·	·
Cc1cc(C(F)(F)F)nc(SCc2ccc(C(=O)O)o2)n1	-17.9	4.3	1.5	i	2.0	142.3	·	·	·
N#Cc1ccsc1NC(=O)c1cccc([N+](=O)[O-])c1	-13.1	2.2	0.8	i	17.4	91.9	·	·	·
CCCCCCCCC(=O)N1CCN(c2cc3c(cc2F)c(=O)c(C(=O)O)cn3CC)CC1	-9.8	-3.9	·	i	57.4*	109.2	51.7*	24.9	26.6
Cc1nn(-c2c(Cl)cc(Cl)cc2Cl)c(=O)c2ccccc12	19.5	-1.6	-1.0	i	62.7*	67.8	72.8*	59.2*	53.4*
COc1ccccc1C(=O)NCC(=O)N(C)Cc1nc2ccccc2c(=O)[nH]1	·	-0.7	·	·	·	·	·	·	·
Cc1ccc(N/N=C(\C#N)C(N)=S)c(C)c1	43.5	1.8	0.1	i	·	93.7	·	·	·
O[C@@H]1[C@@H](O)C=C2CCN3Cc4cc5c(cc4[C@H]1C23)OCO5 (stereo partly specified)	·	2.3	·	·	63.8*	96.3	79.1*	59.7*	57.9*
O=S(CC(O)c1ccccc1)c1ccccc1 (stereo unspecified)	·	-1.8	·	·	·	·	·	·	·
CCCCCN(C(=O)CCC(=O)OCc1ccccc1C)c1c(N)n(CCCC)c(=O)[nH]c1=O	·	0.9	·	i	-4.7	107.8	·	·	·
